The structures appear in SMILES notation. This is part of a sample that, as a whole, favours compounds with a hit. Of some 83,000 tested, about 20% had one in any assay.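 The endpoint reported here, percent growth, reads 100 for growth as untreated, 0 for no net growth and -100 for all cells dead.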 Unmarked numbers belong to inactive results. Active and inactive are the calls of the source. Rule for the calls: active = growth percent below 10; inactive = the rest.

Assay in all cases: NCI-60 one-dose screen, 48 h (100 = growth as untreated, 0 = no growth, -100 = all killed)
Holding throughout (conditions): 10 µM unless noted

In assay [1] the test system is MOLT-4 leukemia.
Assay [2] has as its system RPMI-8226 leukemia.
The test system of assay [3] is OVCAR-8 ovarian.
Assay [4] concerns OVCAR-5 ovarian.
Assay [5] concerns OVCAR-4 ovarian.
The test system of assay [6] is SK-OV-3 ovarian.
In assay [7] the test system is IGROV1 ovarian.
Assay [8] has as its system OVCAR-3 ovarian.
Assay [9] concerns HS 578T breast.
The test system of assay [10] is NCI/ADR-RES ovarian.
Assay [11] relates to T-47D breast.
Assay [12] relates to BT-549 breast.
Assay [13] concerns MDA-MB-435 melanoma.
Assay [14] relates to SW-620 colon.
For assay [15], the system named is MCF7 breast.
The test system of assay [16] is HCT-116 colon.
Assay [17] concerns HCC-2998 colon.
For assay [18], the system named is KM12 colon.

Take `N#CC1(c2ccccc2)CCN(Cc2ccccc2)CC1`: the growth in assay [1] is 107%; in assay [2] it was 77%; in assay [3], 104%; in assay [4], 98%; in [5], 113%; in [6], 107%. For the same compound, the growth in [7] is 115%; in assay [8], 101%; in [9] it was 96.3%; in [10], 99.7%; in assay [11], 100%; in [12] it was 102%. Besides, the growth in [13] is 95.2%; in assay [14] it was 101%; in [15], 110%; in assay [16], 104%; in [17], 113%; in assay [18], 99.7%.

As to `CCOC(=O)CCC(NC(=O)C(Cc1ccc(N(CCCl)CCCl)cc1)NC=O)C(=O)OCC` (centres undefined), the growth in assay [1] is 5.13% (active); in [2], 30.6%; in [3] it was 44.5%; in assay [4], 42.9%; in assay [5], 61.4%; in assay [6] it was 135%. In addition, the growth is 67.2% in [7]; -17.4% (active) in assay [8]; 51.8% in assay [9]; 67.2% in [10]; 69.6% in assay [12]; 21.1% in assay [13]. Further, the growth in assay [14] is 51.5%; in assay [16] it was 61.5%; in [17] it was 46.9%; in assay [18] it was 82.7%.

Consider `CN1C(=O)N[C@H]2[C@@H]3NC(=O)c4ccc(Br)n4[C@@H]3C[C@]21O`, for which the growth is -9.97% (active) in assay [1]; -23.2% (active) in [2]; -12.4% (active) in [3]; -2.49% (active) in assay [4]; -13.9% (active) in [5]; -2.3% (active) in [6]. Moreover, the growth in assay [7] was -13.9% (active); in [8], -28.7% (active); in [9], -28.5% (active); in assay [10], 48.6%; in assay [11] it was -10.6% (active); in assay [12], -47.8% (active). The growth in [14] was -4.51% (active); in assay [15] it was -4.96% (active); in [16] it was -17.1% (active); in [17] it was -24.1% (active); in assay [18] it was -12.8% (active).

In the case of `CN(C)CC(C(=O)Cc1ccccc1)c1ccccc1` (centres undefined), the growth is 78% in assay [1]; -4.6% (active) in assay [2]; 34% in assay [3]; 133% in [4]; 91.7% in [5]; 124% in [6]. Further, the growth in assay [7] is 84.8%; in assay [8], 6.54% (active); in [10], 76.5%; in [11] it was -37.8% (active); in [12] it was 76.3%; in assay [13] it was 26.8%. Also, the growth is 20.6% in assay [14]; 1.13% (active) in assay [15]; 2.48% (active) in assay [16]; 116% in assay [17]; -1.54% (active) in assay [18].

Regarding `CCCC[C@H](NC(=O)[C@H]1CCCCN1C)C(=O)N(C)[C@H](C[C@@H](OC(C)=O)c1nc(C(=O)N[C@@H](Cc2ccccc2)C[C@H](C)C(=O)OCC)cs1)C(C)C`, the growth in assay [1] is 12.7%; in assay [2], 10.7%; in assay [3], 21%; in assay [4] it was 36.2%; in assay [5], 49.5%; in assay [6] it was -6.08% (active). The growth is 24.4% in assay [7]; 3.86% (active) in assay [8]; 12.1% in assay [9]; 4.37% (active) in assay [10]; 38.6% in assay [11]; -25.6% (active) in [12]. Further, the growth in assay [13] was -6.84% (active); in assay [14], 24.6%; in assay [17] it was 14.5%; in assay [18], 13.1%.

`COc1cc2c(c(OC)c1OC)-c1ccc([O-])c(=O)cc1[C@@H](NC(C)=O)CC2.COc1cc2c(c(OC)c1OC)-c1ccc([O-])c(=O)cc1[C@@H](NC(C)=O)CC2.[Cu+2]`: the growth was 10.5% in assay [1]; 15.3% in assay [2]; 23.2% in [3]; 54.3% in assay [4]; 48.6% in assay [5]; 17.2% in [6]. Also, the growth is -0.159% (active) in assay [7]; -26.7% (active) in assay [8]; 40.4% in assay [10]; 41.1% in assay [11]; 12.8% in [12]; -18.8% (active) in [13]. Besides, the growth in assay [14] was 19.3%; in assay [15], 11%; in assay [16] it was 8.67% (active); in assay [17] it was -14.9% (active); in assay [18], 6.75% (active).

For the compound `CC[CH2][Sn]([Cl])([Cl])[CH2]CC`, the growth was 58.6% in assay [1]; 19% in assay [2]; 89.7% in assay [3]; 94.9% in assay [4]; 95.2% in assay [5]; 107% in [6]. Moreover, the growth in assay [7] was 84.6%; in assay [8], 105%; in [9], 96.8%; in [10], 106%; in assay [11] it was -3.16% (active); in [12] it was 60.7%. In addition, the growth in [14] is 36.9%; in assay [15], 50.4%; in assay [16] it was 79.9%; in assay [17], 87.7%; in assay [18], 101%.

As to `CC(=O)O[C@H](C[C@H](C(C)C)N(C)C(=O)[C@@H](NC(=O)[C@H]1CCCCN1C)C(C)C)c1nc(C(=O)N[C@@H](Cc2ccccc2)C[C@H](C)C(=O)O)c(C(C)C)s1`, the growth in assay [1] was 7.85% (active); in assay [2], 17.4%; in assay [3], 6.46% (active); in assay [4] it was 39.1%; in assay [5] it was 46.9%; in assay [6] it was 27%. For the same compound, the growth in assay [7] was 20.6%; in [8], -28.1% (active); in [9], 17%; in assay [10], 0.688% (active); in assay [11] it was 44%; in [12], -23.3% (active). Moreover, the growth was -42% (active) in assay [13]; 27.3% in assay [14]; 15.1% in assay [15]; 3.68% (active) in [16]; -2.79% (active) in assay [17]; 4.51% (active) in [18].

Consider `C[Se]C(=O)c1ccccc1OC(C)=O`, for which the growth in assay [1] was 54.8%; in assay [2], 88.6%; in assay [3] it was 35.1%; in [4], 54.3%; in [5], 85.3%; in assay [6] it was 118%. Moreover, the growth in assay [7] was 46.1%; in assay [8] it was 55.3%; in [9] it was 35.3%; in assay [10], 35%; in assay [11], 89.1%; in [12], 27.9%. Further, the growth in [13] is 46.4%; in [14] it was 79.6%; in assay [15], 53.3%; in assay [16], 19.6%; in assay [17], 95.5%; in assay [18] it was 88.9%.

For the origin of these results see PubChem BioAssay (NCI).
